PGE2 EP2 inh = blocks the human prostaglandin E2 receptor EP2 | inhibition, % at 25 µM | P43116 | hit rate 0.52% among 260,000 | C6 glioma cells expressing human EP2, cAMP TR-FRET; cells stimulated with saturating PGE2;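 active = percent inhibition above 40 after rounding to a whole number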;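 note: rat C6 glioma host cells with rolipram phosphodiesterase inhibitor present; the protocol text gives 20 µM as final concentration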
Target sequence (P43116 whole entry, looked up): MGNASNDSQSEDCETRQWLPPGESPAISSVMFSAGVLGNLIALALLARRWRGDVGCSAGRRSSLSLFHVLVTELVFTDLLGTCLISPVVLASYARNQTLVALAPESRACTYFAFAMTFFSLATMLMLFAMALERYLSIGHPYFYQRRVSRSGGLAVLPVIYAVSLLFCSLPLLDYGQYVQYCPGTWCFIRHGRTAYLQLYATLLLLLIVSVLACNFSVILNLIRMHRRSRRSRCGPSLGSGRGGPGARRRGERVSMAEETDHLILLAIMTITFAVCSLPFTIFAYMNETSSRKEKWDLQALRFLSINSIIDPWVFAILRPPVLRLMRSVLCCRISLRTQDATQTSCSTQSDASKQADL
S1P3 antagonist = blocks the human S1P3 receptor | Q99500 | CHO S1P3 NFAT-BLA reporter, FRET fluorescence, antagonist mode | inhibition, % at 4.98 µM | hit rate 0.27% among 170,000 | AID 485;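 active = inhibition above the plate cutoff, the mean inhibition of test wells on that plate plus 3 SD, cut at about 28% in these data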;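 note: cells challenged with S1P at its EC80 of 0.8 µM; blue over green emission ratio from cleaved BLA substrate after 4 h stimulation; 0% = S1P-stimulated wells and 100% = unstimulated DMSO-only wells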
Target sequence (Q99500 whole entry, looked up): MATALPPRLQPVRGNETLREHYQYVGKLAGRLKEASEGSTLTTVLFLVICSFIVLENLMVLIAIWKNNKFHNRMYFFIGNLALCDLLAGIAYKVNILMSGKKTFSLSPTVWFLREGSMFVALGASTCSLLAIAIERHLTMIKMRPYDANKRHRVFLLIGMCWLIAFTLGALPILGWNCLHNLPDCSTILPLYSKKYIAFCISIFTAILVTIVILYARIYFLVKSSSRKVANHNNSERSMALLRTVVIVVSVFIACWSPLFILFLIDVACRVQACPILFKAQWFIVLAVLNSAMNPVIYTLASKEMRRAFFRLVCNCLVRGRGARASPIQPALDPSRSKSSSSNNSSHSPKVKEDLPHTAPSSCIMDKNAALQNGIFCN
Cl transport mod = KCC2 (human) Cl- transport modulation; KCC2 cells, thallium flux FluoZin-2 fluorescence; B-score of Tl+ flux slope (higher = more flux/activation; lower = inhibition) at 10 µM; hit rate 2.2% among 190,000; AID 1456;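 active = thallium flux slope and its plate-corrected score both differing from the plate sample mean at a set confidence after two filtering rounds, in either direction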;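 note: slope of fluorescence scaled to starting intensity during 10 to 20 s after thallium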
EP2 mod = modulators of human EP2 prostaglandin E2 receptor. P43116. EP2-expressing cells, cAMP HTRF FRET, PGE2 co-stimulation. induction, % at 25 µM. hit rate 0.83% among 260,000;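 active = compounds whose cAMP rise, as percent of the full-agonist control response, exceeds 60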;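 note: rat C6 glioma line stably carrying human EP2 under a CMV promoter; the protocol text gives 20 µM as final concentration; 100% = response of wells given 1 µM PGE2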
KCC2 secondary = KCC2 (human) modulation, secondary assay | shares compounds with Cl transport mod | HEK293-KCC2, thallium flux, FluoZin2 fluorescence; hits give high values | normalised thallium flux (F/F0 slope) at 10 µM | hit rate 15% among 3,700;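 active = thallium flux slope above the same plate's solvent-only control mean plus 3 SD; inconclusive = the two replicate wells disagree; inactive = no significant difference from solvent-only control wells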
KCC2 bumet counter = thallium flux persisting under bumetanide in KCC2 cells, counter-screen secondary assay | hit rate 49% among 3,700 | AID 1714 | normalized thallium flux at 10 µM | shares compounds with Cl transport mod | HEK293-KCC2 + bumetanide/ouabain, thallium flux FluoZin2; hits give high values;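 active = thallium entry rate above the same plate's blocked-transporter control wells by more than 3 SD; inconclusive = the two repeat wells disagree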;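 note: raw slope of fluorescence over initial fluorescence between 10 and 20 s after thallium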
KCC2 secondary2 = KCC2 (human) modulation, second secondary assay; shares compounds with Cl transport mod; HEK293-KCC2, thallium flux FluoZin2 fluorescence; actives lie on both sides; F/F0 rise rate, 10–20 s post-thallium; normalized thallium flux at 10 µM; hit rate 23% among 3,700; AID 1715;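 active = thallium flux slope more than 3 SD above or below the plate's solvent-only control mean, mostly below; inconclusive = the two repeat wells disagreed; inactive = no significant shift from solvent-only controls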;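 note: raw slope with 0.1% DMSO as baseline and bumetanide as block control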
HEK counter1 = counter-screen for KCC2 modulators: effect in parental HEK293 cells; shares compounds with Cl transport mod; thallium flux FluoZin2, ouabain; baseline-ratio fluorescence slope, 10–20 s after thallium; thallium flux rate (normalised fluorescence) at 10 µM; hit rate 46% among 3,700; AID 1716;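 active = thallium flux rate significantly above the same plate's solvent-only control wells, beyond their mean plus 3 SD; inconclusive = the two replicate wells gave conflicting results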
KCC2 retest ouab = KCC2 (human) modulation, ouabain retest; shares compounds with Cl transport mod; AID 1717; HEK293-KCC2, thallium flux FluoZin2 fluorescence; bidirectional: low = inhibitor, high = activator; raw Tl+ flux slope (below DMSO = inhibition, above = activation) at 10 µM; hit rate 48% among 3,700;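 active = thallium flux slope beyond 3 SD from same-plate DMSO control mean in most replicates, usually higher, sometimes lower; inconclusive = repeat tests gave conflicting results; inactive = no significant difference from controls in most replicates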;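 note: slope of initial-normalized fluorescence between seconds 10 and 20 after thallium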
HEK counter2 = acts in parental HEK cells, second KCC2 counter-screen; AID 1718; HEK293 parental, thallium flux FluoZin-2 fluorescence slope; hit rate 33% among 3,700; thallium flux slope at 10 µM; shares compounds with Cl transport mod;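 active = thallium flux slope above the same plate's solvent-control mean plus 3 SD in both duplicate wells; inconclusive = duplicate wells that disagreed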;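 note: run without ouabain in cells lacking the KCC2 cotransporter; slope of fluorescence scaled to its starting value between 10 and 20 s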
Active calls of the source: *; ? = inconclusive; nt = not tested or not shown. Most compounds without a hit are left out; they make up all but 3.1% or so of the library.

SMILES	PGE2 EP2 inh	S1P3 antagonist	Cl transport mod	EP2 mod	KCC2 secondary	KCC2 bumet counter	KCC2 secondary2	HEK counter1	KCC2 retest ouab	HEK counter2
O=C(Cc1csc(-c2ccccc2)n1)NCc1ccccc1F	8	0	-3.6	-6	nt	nt	nt	nt	nt	nt
NC(=S)Nc1nc2ccccc2s1	3	1	102*	-36	0.041*	0.087*	0.051*	0.057*	0.056*	0.061*
CCn1c(COc2ccc(Br)cc2)nnc1SCC(=O)Nc1ccc(C)c(C)c1	28	nt	nt	22	nt	nt	nt	nt	nt	nt
Cc1cc(C)cc(OCC(=O)N2N=C(C(C)C)CC2(O)C(F)(F)F)c1 (configuration not stated)	8	nt	nt	-78	nt	nt	nt	nt	nt	nt
CC[C@H](Cn1ncc2ccccc2c1=O)NC(=O)C1(c2ccc(OC)cc2)CC1	nt	nt	nt	-20	nt	nt	nt	nt	nt	nt
CCOC(=O)c1sc(NNC(=O)c2ccc(F)cc2)nc1C	10	-11	11*	-4	0.015*	0.024*	0.038	?	0.03*	?
Cc1ccc(NC(=O)CN(C)CC(=O)Nc2ccccc2-c2ccccc2)cc1	-1	14	-0.5	22	nt	nt	nt	nt	nt	nt
COc1ccccc1C(=O)NNC(=O)C(=O)NCc1ccccc1	5	-10	23*	27	0.025*	0.046*	0.037	0.028*	0.048*	0.014*
COc1ccc(NC(=O)CSc2nnc(CNC(=O)c3ccco3)o2)c(OC)c1	20	nt	nt	16	0.017	0.0052	0.027	0.0071	0.016	0.01
Cc1cccc(/N=C/c2c(O)cc(C)oc2=O)n1	15	-18	0.59	-2	nt	nt	nt	nt	nt	nt
S=c1[nH]cnc2scc(-c3ccc(Cl)cc3)c12	12	-12	181*	10	0.063*	0.17*	0.058*	?	0.12*	0.062*
CCSc1nc2c(cnn2-c2ccccc2)c(=O)n1N	2	-4	4.6*	-13	0.01	0.02*	0.031	0.01*	0.034*	0.011*
COC(=O)C(Cc1ccc(O)cc1)NC(=O)c1ccccc1OC (configuration not stated)	11	-8	-5.2*	3	0.0089	?	0.031	0.0085	0.018	0.011
CN(C)c1ccc(/C=N/NC(=O)C(O)(c2ccccc2)c2ccccc2)o1	9	nt	nt	-2	nt	nt	nt	nt	nt	nt
O=C(NC(=S)Nc1ccc(N2CCOCC2)cc1)c1ccccc1	5	6	nt	-37	nt	nt	nt	nt	nt	nt
Cc1ccc(C(=O)CSc2nc3ccccc3o2)cc1C	5	nt	nt	22	nt	nt	nt	nt	nt	nt
CCOc1ccc2nc(SC3CC(=O)N(c4cccc(OC)c4)C3=O)sc2c1 (configuration not stated)	5	-5	4.7*	-17	0.024*	0.015*	0.033	0.0093*	0.022*	?
COc1ccc(CCN2C(=O)C(O)=C(C(C)=O)C2c2ccc(Br)cc2)cc1OC (configuration not stated)	14	nt	nt	9	nt	nt	nt	nt	nt	nt
CCOc1ccc(C(NC(C)=O)c2cc(Cl)c3cccnc3c2O)cc1 (configuration not stated)	8	nt	nt	-1	nt	nt	nt	nt	nt	nt
O=C(OCC(=O)N1CCc2ccccc2C1)c1ccc(N2CCOCC2)c([N+](=O)[O-])c1	6	2	-4.3*	8	0.0056	0.005	0.022*	0.0072	?	0.011
CCOC(=O)N1CCN(C(=O)c2ccc3c(=O)n(Cc4ccccc4)c(=S)[nH]c3c2)CC1	8	-29	4.6*	2	0.0092	0.026*	0.029	0.012*	0.028*	0.011*
COc1ccc(S(=O)(=O)NNc2ncnc3sc4c(c23)CCCC4)cc1	32	nt	nt	-54	nt	nt	nt	nt	nt	nt
COc1ccccc1NC(=O)CSc1nccc(=O)[nH]1	12	-7	0.14	9	nt	nt	nt	nt	nt	nt
Fc1ccc(Oc2nc(-c3ccccn3)nc3ccccc23)cc1	17	6	-0.99	7	nt	nt	nt	nt	nt	nt
COCc1nnc(SCC(=O)Nc2cccc(Cl)c2C)n1-c1ccccc1	16	-10	0.23	23	nt	nt	nt	nt	nt	nt
SMILES	PGE2 EP2 inh	S1P3 antagonist	Cl transport mod	EP2 mod	KCC2 secondary	KCC2 bumet counter	KCC2 secondary2	HEK counter1	KCC2 retest ouab	HEK counter2
Cc1ccc(C(=O)NC(=S)Nc2c(C)ccc3nsnc23)cc1	9	-1	8.7*	1	0.011	0.057*	0.037	0.023*	0.045*	0.013*
Cn1nnc(NCc2cc(Br)ccc2OCc2ccccc2F)n1	0	-18	-4.1*	-34	0.0053	0.0031*	0.024*	0.006*	0.013*	0.0095
CCOC(=O)Cc1csc(NC(=S)NC(=O)c2cc(OC)c(OC)c(OC)c2)n1	7	0	6.9*	19	0.016	0.016*	0.03	0.0098*	0.019	0.011
C/C(=N\NC(=O)Cc1ccccc1)c1cccs1	4	nt	0.031	6	nt	nt	nt	nt	nt	nt
Cc1ccc2cccc(NC(=S)NC(=O)c3c(Br)cnn3C)c2n1	6	nt	5.7*	20	0.0067	0.015*	0.027	0.014*	0.029*	0.012*
CCOC(=O)C(=O)Nc1ccc(S(=O)(=O)N2CCOCC2)cc1OC	11	nt	-0.49	40	nt	nt	nt	nt	nt	nt
O=C(Nc1nc2c(s1)CCc1ccccc1-2)c1cccs1	16	nt	nt	-47	nt	nt	nt	nt	nt	nt
Cc1ccc(Cn2c(SCC(N)=O)nc3c2c(=O)n(C)c(=O)n3C)cc1	6	-13	4.8*	20	0.0064	?	0.034	0.0075	0.019	0.011
CC(OC(=O)c1cc2sccc2n1C)C(=O)NCCc1ccccc1 (configuration not stated)	2	-26	-5.6*	-51	0.0087	?	?	0.0069	0.014*	0.011
S=c1[nH]nc(-c2ccco2)n1/N=C/C(Cl)=C/c1ccccc1	12	2	34*	10	0.016*	0.14*	0.038	0.029*	0.067*	0.015*
COc1ccc(-n2c(COc3ccc(C)cc3)nnc2SCc2ccc(C#N)cc2)cc1	1	nt	0.56	25	nt	nt	nt	nt	nt	nt
CCCCSc1nnc(-c2ccc(OC)cc2)n1C	9	nt	-5*	-13	0.0058	0.004	0.028	0.0069	0.017	0.0098
C=CCc1cccc2cc(C(=O)NC(C)(C)C)c(=O)oc12	11	-10	-0.12	-18	nt	nt	nt	nt	nt	nt
CC[C@@H](Cn1nnc2ccccc2c1=O)NC(=O)Cc1ccc(OC)cc1	5	nt	nt	-5	nt	nt	nt	nt	nt	nt

Compound activity from PubChem BioAssay.
